Test results: PubChem BioAssay AID1159580 (chemical genetic matrix, 2015)
Hit rate of the full screen: of about 5,500 compounds, about 2,000 (36%) were called active. Inconclusive results (about 18%) are left out. No stated cut-off is given here; in the data, active means normalized growth mostly below about 0.91 (no sharp cut-off); inconclusive means no clear call, values can overlap the other calls; inactive means mostly above about 0.92. The list shows a part of the results.

Assay: chemical genetic growth profiling, strain panel (AID 1159580);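 further: tested at 20 µM; growth read once vehicle control cultures reached saturation at 30 °C; 1 = growth at the plate median or of vehicle wells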
Settings: S. cerevisiae deletion strains, growth OD

Measured: normalized growth

N[C@H](CCCCCP(=O)(O)O)C(=O)O
inactive: locus YAL013W, strain DEP1, stronger effect = lower value 0.989 | locus YAL040C, strain CLN3, stronger effect = lower value 1.06 | locus YCL061C, strain MRC1 (second series), stronger effect = lower value 1.01 | locus YER002W, strain NOP16, stronger effect = lower value 1 | locus YGR078C, strain PAC10, stronger effect = lower value 1 | locus YJR075W, strain HOC1, stronger effect = lower value 1.01 | locus YMR263W, strain SAP30, stronger effect = lower value 1.01 | locus YNL128W, strain TEP1, stronger effect = lower value 0.987 | locus YNL153C, strain GIM3, stronger effect = lower value 1.02 | locus YNL175C, strain NOP13, stronger effect = lower value 0.994 | locus YNL197C, strain WHI3, stronger effect = lower value 0.968 | locus YNL224C, strain SQS1, stronger effect = lower value 1 | locus YOR083W, strain WHI5 (second series), stronger effect = lower value 0.964 | locus YPL055C, strain LGE1, stronger effect = lower value 0.997 | locus YPL241C, strain CIN2, stronger effect = lower value 1
